Sampled rows, rich in hits. Any-hit rate of the full collection: about 1.4%.
PrP UTR inh: inhibition of PrP 5' UTR reporter expression; inhibition, % (test concentration not listed); actives 0.35% (n = 340,000); cell-based PrP 5' UTR mRNA reporter, plate reader; in the data active = inhibition above about 52%
PrPC surface inh: inhibitors of human cell surface prion protein PrPC, primary screen, cell-based, TR-FRET. Major prion protein (Homo sapiens), P04156. TR-FRET read-out. inhibition, % at 13.8 µM. actives 0.43% (n = 370,000). AID 720596, 2013; in the data active = inhibition above about 24%
PriA SSB inh: inhibitors of Klebsiella pneumoniae PriA binding to SSB C-terminal tail, primary screen, biochemical, AlphaScreen | PriA–SSB C-terminal tail interaction (Klebsiella pneumoniae) | AlphaScreen SSBct-PriA binding, biotinylated peptide | inhibition, % at 33 µM | actives 0.6% (n = 430,000); in the data active = inhibition mostly above about 37%, no sharp cut-off; inactive = mostly below about 20%
FadD28 binding: inhibitors of FadD28 bisubstrate probe binding, primary screen, biochemical, fluorescence polarization, single point. actives 0.22% (n = 360,000). AID 588549, 2011. inhibition, % at 12.5 µM; in the data active = inhibition above about 8.5%, passing the limit was not always enough
Vc quorum ag: inducers of Vibrio cholerae quorum light production without autoinducers, primary screen, BH1578 luxS cqsA deficient, single point | AID 588436, 2011 | V. cholerae BH1578 lux reporter, luminescence, 6 h | actives 0.16% (n = 350,000) | activation, % at 18.7 µM; in the data active = activation mostly above about 9.7%, no sharp cut-off
PrPC confirm: confirmation of inhibitors of cell surface human prion protein, confirmation, cell-based, TR-FRET; shares compounds with PrPC surface inh; actives 65% (n = 1,500); inhibition, % at 13.8 µM; cell surface PrPC level; in the data active = inhibition above about 25%
LD9 cytotox: cytotoxicity in LD9 cells, cytotoxicity control for cell surface PrPc inhibitor project, cell-based, luminescence, high throughput; shares compounds with PrPC surface inh; luminescence viability; actives 29% (n = 1,500); inhibition, % at 13.8 µM; in the data active = inhibition above about 9.5%
Large screens that a line does not name were inactive (follow-up assays come after a bar, where shown).

O=C(CCc1ccccc1)N(CCN1CCOCC1)c1nc2c(Cl)cccc2s1	none (no result: PrP UTR inh, PrPC surface inh, FadD28 binding, Vc quorum ag)
c1ccc(-c2cccc(CNc3nc(-c4ccccn4)nnc3-c3ccccc3)c2)cc1	PrPC surface inh 33 (no result: PrP UTR inh, PriA SSB inh, FadD28 binding, Vc quorum ag) | PrPC confirm 36 | LD9 cytotox 25
Cc1ccc(CN2CCCCC(NC(=O)c3ccc(COc4ccccc4)cc3)C2=O)cc1 (stereo unspecified)	PrPC surface inh 25 (no result: PrP UTR inh, PriA SSB inh, FadD28 binding, Vc quorum ag) | PrPC confirm inactive | LD9 cytotox inactive
CC(=O)c1sc(NC(=O)C(C)C)nc1C	PrPC surface inh 33 | PrPC confirm 35 | LD9 cytotox inactive
COc1ccc(CNC(=O)c2cccc3c(-c4cccc(C(N)=O)c4)coc23)cc1OC	PrPC surface inh 37 (no result: PrP UTR inh, PriA SSB inh) | PrPC confirm 25 | LD9 cytotox 28
Cc1nc(-c2ccc(S(=O)(=O)Nc3ccc(Br)cc3Cl)s2)cs1	PrPC surface inh 37 | PrPC confirm 53 | LD9 cytotox inactive
CCOc1ccc(N(C)S(=O)(=O)c2ccc(C)c(C(=O)N3CCN(Cc4ccc5c(c4)OCO5)CC3)c2)cc1	PrPC surface inh 25 | PrPC confirm inactive | LD9 cytotox inactive
CCn1c(O)c(N=Nc2ccc3ccccc3n2)c2ccccc21	none
COc1cc(/C=N/NC(=O)c2ccc(COc3cc(C)ccc3C(C)C)cc2)cc(OC)c1O	none (no result: PriA SSB inh)
CCCCS(=O)(=O)Nc1ccc2c(c1)C(=O)NCC2	none (no result: PrP UTR inh, PrPC surface inh, FadD28 binding, Vc quorum ag)
Cc1ccc(C)c(NC(=O)c2nnn(Cc3ccccc3)c2N)c1	PrPC surface inh 27 | PrPC confirm inactive | LD9 cytotox inactive
NC(=O)c1ccc(-c2ccc(Br)cc2)o1	PrPC surface inh 53 | PrPC confirm 63 | LD9 cytotox inactive
CC(=O)c1ccc(NC(=O)Nc2ccc(Cl)cc2)cc1	PrPC surface inh 28 | PrPC confirm inactive | LD9 cytotox inactive
COc1ccc(C(C)=O)cc1CSc1nnc(-c2ccc(Cl)cc2)n1-c1ccccc1	PrPC surface inh 56 | PrPC confirm inactive | LD9 cytotox inactive
COc1ccc(-c2cc3c(=O)[nH]nc(SCc4nc(-c5ccccc5OC)no4)n3n2)cc1OC	none (no result: PrP UTR inh, PrPC surface inh, FadD28 binding, Vc quorum ag)
Cc1cc(-c2ccc3ccccc3c2)n2ncnc2n1	none
CCCCN1C(C)=CC(=C2C(=O)c3ccccc3C2=O)C=C1C	none
Cc1cc(-c2ccccc2)n2ncnc2n1	PrPC surface inh 28 | PrPC confirm inactive | LD9 cytotox inactive
CCOc1ccc(C(=O)N=c2sc3cccc(F)c3n2C)cc1	none (no result: PrP UTR inh, PrPC surface inh, FadD28 binding, Vc quorum ag)
CN(C)c1nc(-c2ccccn2)nnc1-c1ccccc1	PrPC surface inh 27, PriA SSB inh 98 | PrPC confirm 36 | LD9 cytotox inactive
CCc1cc2c(=O)c(-c3ccc4c(c3)OCO4)coc2c(CN(C)C)c1O	PrPC surface inh 86 | PrPC confirm 95 | LD9 cytotox inactive
CCCCCn1c(NS(=O)(=O)c2ccc(C)cc2)c(S(=O)(=O)c2ccccc2)c2nc3ccccc3nc21	none (no result: PrP UTR inh, PrPC surface inh, FadD28 binding, Vc quorum ag)
Cc1cccc(-n2ncc3c(NCc4cccs4)ncnc32)c1	PrPC surface inh 27 | PrPC confirm inactive | LD9 cytotox inactive
COc1ccc2nc3cccc(OC)c3nc2c1	none
COc1cnc(-c2ccccn2)nc1N(C)C	PrPC surface inh 26, PriA SSB inh 98 | PrPC confirm 27 | LD9 cytotox inactive
O=C(Nc1ccccc1)Nc1cc(OCC(F)(F)F)cc(OCC(F)(F)F)c1	PrPC surface inh 38 | PrPC confirm 28 | LD9 cytotox 14
COc1ccc(C2CC(C(F)(F)F)n3nc(C(=O)NCc4c(C)nn(C)c4C)c(Cl)c3N2)cc1 (stereo unspecified)	none
O=C(Nc1nc(-c2ccccc2)cs1)c1ccccc1NS(=O)(=O)c1ccc(F)cc1	PrPC surface inh 35 | PrPC confirm 30 | LD9 cytotox 32
CO[C@@](C)(CNC(=O)C(=O)NCc1ccccc1)c1ccccc1F	none (no result: PrP UTR inh, PrPC surface inh, FadD28 binding, Vc quorum ag)
Cn1cc(C2NC(=O)c3ccccc3N2)c2ccccc21 (stereo unspecified)	PrPC surface inh 25 | PrPC confirm inactive | LD9 cytotox inactive
N#CC(C#N)=C(Nc1ccc(F)cc1)SCc1cccc(Br)c1	PrPC surface inh 32 | PrPC confirm 38 | LD9 cytotox 32
O=[N+]([O-])c1ccccc1/C=C\C=N\N1CCN(c2ccccc2)CC1	none (no result: PriA SSB inh)
Cc1ccc(S(=O)(=O)N(CCc2ccccc2)Cc2ccccn2)c(C)c1	none (no result: PrP UTR inh, PrPC surface inh, FadD28 binding, Vc quorum ag)
Cn1cccc1C(=O)NN=Cc1c(Cl)cccc1Cl	none (no result: PrP UTR inh, PrPC surface inh, FadD28 binding, Vc quorum ag)
COC(=O)N(C)c1nc2ccccc2s1	none
COc1cccc2cc(C(=O)NCCc3ccoc3)oc12	none (no result: PrP UTR inh, PrPC surface inh, FadD28 binding, Vc quorum ag)
CCOc1ccccc1NC(=O)N(CC(F)(F)F)C1CCOCC1	none (no result: PrP UTR inh, PrPC surface inh, FadD28 binding, Vc quorum ag)
Cc1ccc(Cc2nc(-c3ccncc3)no2)cc1	PrPC surface inh 72 | PrPC confirm inactive | LD9 cytotox inactive
CCCCOc1ccc(C(=O)NC2CCCCN(Cc3ccc(C)cc3)C2=O)cc1 (stereo unspecified)	none (no result: PrP UTR inh, PriA SSB inh, FadD28 binding, Vc quorum ag)
CC(=O)Nc1nc(C)c(C(C)=O)s1	none
CC(=O)NC(=S)Nc1ccc(NC(=O)COc2ccc(Cl)cc2)cc1	PrPC surface inh 41 (no result: Vc quorum ag) | PrPC confirm inactive | LD9 cytotox inactive
S=c1[nH]c2ccccc2n2c(=S)[nH]nc12	PrPC surface inh 30 | PrPC confirm 59 | LD9 cytotox inactive
COC(=O)c1sc(NC(=S)NNC(=O)c2c(Br)c(C)nn2C)c(C(=O)OC)c1C	PrPC surface inh 132, FadD28 binding 20 | PrPC confirm 146 | LD9 cytotox inactive
CSC1CC2CCC(C1)N2C(=O)Cc1ccc(NC(C)=O)cc1 (stereo unspecified)	none (no result: PrP UTR inh, PrPC surface inh, FadD28 binding, Vc quorum ag)
O=[N+]([O-])c1cccc(/C=N/N2CCN(c3ccccn3)CC2)c1	none (no result: PriA SSB inh)
COc1cccc(-c2nnc3ccc(OCCNC(=O)Nc4cccs4)nn23)c1	none (no result: PrP UTR inh, PrPC surface inh, FadD28 binding, Vc quorum ag)
CC[C@@H](C(=O)[C@@H](C)[C@@H](O)[C@H](C)CCc1ccc(C)c(O)c1C(=O)O)[C@H]1O[C@](CC)([C@H]2CC[C@](O)(CC)[C@H](C)O2)C[C@@H]1C	PrPC surface inh 75 | PrPC confirm 69 | LD9 cytotox 44
COc1ccc(/C=N/Nc2nnc(C)n2N)cc1OC(C)=O	none (no result: PriA SSB inh, FadD28 binding)
CN1C(=O)C(C)(C)COc2cc(NC(=O)c3cc(Cl)ccc3[N+](=O)[O-])ccc21	none (no result: PrP UTR inh, PrPC surface inh, FadD28 binding, Vc quorum ag)
COc1ccccc1C(=O)NCCCNC(=O)c1ccccn1	none
COc1ccc(S(=O)(=O)NCCOc2cc(C)cc(C)c2)c(OC)c1	none (no result: PrP UTR inh, PrPC surface inh, FadD28 binding, Vc quorum ag)
Cn1c(SCC(=O)N2CCc3ccccc3C2)nnc1-c1ccncc1	PrPC surface inh 41 | PrPC confirm inactive | LD9 cytotox inactive
Cc1ccc(C(C)C)c(OCc2ccc(C(=O)N/N=C/c3ccc(O)c(O)c3)cc2)c1	PrPC surface inh 28 (no result: PriA SSB inh) | PrPC confirm 41 | LD9 cytotox 11

Assay outcomes: PubChem, several laboratories
